hgDAF-12 ag: agonists of H. glycines DAF-12 nuclear receptor; activation, % at 6.8 µM; 370,000 compounds, 1.8% hits; HEK293 GAL4-hgDAF12 UAS-luciferase reporter, agonist luminescence; normalized to butyrate control;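 active means activation above a cutoff set at the mean of all screened compounds plus 3 SD, cut at about 10% in these data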
DAX1 inh-1: inhibitors of human orphan nuclear receptor DAX1 (NR0B1) | HEK293 Gal4-DAX1 luciferase reporter, luminescence | inhibition, % at 6.75 µM | 340,000 compounds, 0.99% hits | AID 504766;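 active means inhibition above the mean over all tested compounds plus 3 SD, cut at about 4.2% in these data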;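 further: inhibition shows as a rise in luminescence from relieved DAX1 repression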
Target sequence (P51843 207-470 limits assumed): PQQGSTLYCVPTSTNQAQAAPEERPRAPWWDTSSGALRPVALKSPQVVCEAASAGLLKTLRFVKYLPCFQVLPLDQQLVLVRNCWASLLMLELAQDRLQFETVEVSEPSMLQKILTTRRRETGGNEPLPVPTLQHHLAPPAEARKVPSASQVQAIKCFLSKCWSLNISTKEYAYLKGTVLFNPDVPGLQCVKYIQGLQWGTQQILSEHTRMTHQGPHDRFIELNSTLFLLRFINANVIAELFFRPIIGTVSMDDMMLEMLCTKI
ssDAF-12 act: activators of S. stercoralis DAF-12 nuclear receptor | 370,000 compounds, 1% hits | HEK293 ssDAF-12/GRIP1 lit1-tk-luc reporter, luminescence; % of 3 µM dafachronic acid response | activation, % at 6.8 µM;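 active means activation above the mean over all tested compounds plus 3 SD, cut at about 0.9% in these data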
hcDAF12 agonist: activators of H. contortus DAF-12 nuclear receptor; HEK293 hcDAF-12 lit1-tk-luc reporter, luminescence; 0% DMSO, 100% Δ7-dafachronic acid; activation, % at 6.8 µM; 370,000 compounds, 1.4% hits; AID 652067;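 active means activation above the mean of all tested compounds plus 3 SD, cut at about 5.5% in these data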
DAX1 inh-2: blocks DAX1 repression of SF-1 activated StAR promoter; inhibition, % at 6.8 µM; HEK293T StAR-luciferase reporter, SF-1/DAX-1 repression relief; 370,000 compounds, 1.1% hits;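 active means inhibition above the mean over all tested compounds plus 3 SD, cut at about 3.6% in these data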;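 further: higher inhibition means more luminescence from relief of DAX-1 repression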
Hits are given with their value; . = inactive; / = not tested or not shown; ! = not active in a repeat. Compounds with a hit are over-represented: about 4.1% of the library has one in this group of screens.

SMILES | hgDAF-12 ag | DAX1 inh-1 | ssDAF-12 act | hcDAF12 agonist | DAX1 inh-2
Cc1cccc(NC(=O)c2cnc3sccn3c2=O)c1C | 12.3 | / | . | . | 3.9
Clc1cccc(Nc2nc(-c3ccncc3)nc3ccccc23)c1 | . | . | . | . | .
Cc1nn(-c2ccccc2)c2sc(C(=O)NCc3ccc(F)cc3)cc12 | . | / | . | . | .
CS(=O)(=O)N1CCC[C@]2(CC[C@@H](CCC#N)O2)C1 | . | / | . | . | .
O=C(NC(=S)Nc1ccc(N2CCCCC2)cc1)c1ccco1 | 12.8 | . | . | . | .
Cc1cccnc1NC(=O)Nc1cccc(F)c1 | 11 | . | . | . | .
O=C(NCCCn1ccnc1)c1cc(-c2cccc(O)c2)on1 | . | 4.7 | . | . | .
Cn1nc(-c2ccc(Cl)cc2)c2cc(C(=O)N3CCN(c4ccccc4)CC3)sc21 | . | . | . | 5.7 | .
O=C(/C=C1\OCc2cc(OCc3ccccc3)ccc21)OCc1ccccc1 | . | / | . | . | .
C[C@@H](CO)N(CCc1cn(Cc2ccccc2)nn1)S(=O)(=O)c1ccccc1Br | . | / | . | . | .
Cc1ccc(S(=O)(=O)N2C[C@H]3[C@H]4C(=O)N(C)C(=O)[C@H]4CC(=O)[C@H]3[C@@H]2c2ccccc2Cl)cc1 | . | / | . | . | .
Cc1ccc(S(=O)(=O)N2CCC(=O)N([C@H](COCc3ccc(C(F)(F)F)cc3)C(C)C)CC2)cc1 | . | / | . | . | .
Cc1ccc(-c2cc3onc(-c4ccccc4)c3c(=O)n2C)cc1 | . | . | . | . | .
CC(C)C[C@H]1COc2cccc(F)c2S(=O)(=O)N1Cc1cn(Cc2ccc(F)cc2)nn1 | . | / | . | . | .
COc1ccc(C(=O)/C(=C/N(C)C)S(=O)(=O)c2ccccc2)cc1 | 12.1 | . | . | . | .
CCOC(=O)c1cc2c(=O)n3ccccc3nc2n(C(C)C)c1=NC(=O)c1ccco1 | . | . | . | . | .
CCOCCCNC(=O)Cn1cc2c(n1)-c1c(oc(C(=O)N3CCCC3)c1C)CC2 | . | 4.7 | . | . | .
COc1ccc2nc(NC(=O)CSc3nnc(C)n3N)sc2c1 | . | . | . | . | 3.8
Cc1ccc(OCC(=O)NC(=S)Nc2cccc(C)n2)cc1 | . | 7.8 | . | . | .
N#C/C(=C/c1ccc(N2CCOCC2)o1)C(=O)Nc1ccccc1 | 11.2 | . | . | 5.9 | .
Cc1ccc(S(=O)(=O)N(C)c2ccc(C(=O)Nc3ccccn3)cc2)cc1 | . | . | . | . | .
COc1ccc(OC)c(S(=O)(=O)N2CCC(C(=O)N3CCN(C4CCCCC4)CC3)CC2)c1 | . | / | . | . | 4.2
Cc1ccc(Sc2ncccc2C(=O)N(C)Cc2cccs2)c(C)c1 | . | 4.6 | . | . | .
CCNc1nc(-c2cc(C)n(Cc3ccco3)c2C)cs1 | . | 5.0 | . | . | .
COC(=O)[C@H]1C[C@@]2(n3ccc4ccccc43)c3ccccc3N[C@H]2N1 | . | / | . | . | .
SMILES | hgDAF-12 ag | DAX1 inh-1 | ssDAF-12 act | hcDAF12 agonist | DAX1 inh-2
CC(c1ccccc1)N1CC[C@H]2C=CC[C@@H](C(=O)Nc3ccc(F)c(F)c3)[C@H]2C1=O (some centres not stated) | . | / | . | . | /
COc1cc(-c2cnc3c(NC=O)cc(-c4cccc(C(=O)NCCN(C)C)c4)cn23)cc(OC)c1OC | . | / | . | . | .
CCOC(=O)c1ccc(NC(=O)CSc2nc(N3CCOCC3)nc(N3CCOCC3)n2)cc1 | . | . | . | . | .
Cc1nn(-c2ccccc2)c(C)c1-c1ccccc1O | . | . | . | . | .
COc1ccc2[nH]cc(C(C)c3c[nH]c4ccccc34)c2c1 (configuration not stated) | . | / | . | . | .
O=C(Nc1ccccc1)C1=C[C@H](c2ccccc2)C[C@H](OCCCCO)O1 | . | . | . | 5.7 | .
COc1cccc(NC(=O)c2ccccc2Oc2ccccc2)c1 | . | . | . | . | .
CCOC(=O)NC(=O)C(=CNc1ccc(C)cc1)C(=O)NC(=O)OCC | . | . | . | 6.5 | .
O=C(NC1CC1)c1ccc(F)cc1Cl | . | . | 1.0 | . | .
CN(C)S(=O)(=O)c1cccc(NC(=O)COC(=O)c2cc3ccccc3oc2=O)c1 | 13 | 5.3 | . | . | .
O=C(OCC(=O)N1CCC(Cc2ccccc2)CC1)c1cc(Cl)ccc1O | . | . | . | . | 3.9
Cc1cccc(N2CCN(C(=O)c3ccccc3NC(=O)C3CC=CCC3C(=O)O)CC2)c1 (configuration not stated) | . | 4.4 | . | . | .
O=C(c1cc(Cl)cc(Cl)c1)N1CC[C@H]2[C@H](CCCN2Cc2ccccc2)C1 | . | / | . | . | .
c1ccc(CSc2nnc3ccc(-c4cccs4)nn23)nc1 | . | . | . | . | .
Cn1c(NC(=O)/C=C\c2ccccc2)cc(=O)n(C)c1=O | . | 4.6 | 1.1 | . | .
COc1cc2cc(Oc3ccc4ccc(=O)oc4c3)c(=O)oc2cc1OC(C)=O | . | 9.8 | . | . | .
CCc1ccccc1NC(=O)c1cc(-c2cccc(O)c2)on1 | 11 | . | . | . | .
CCc1ccc(/C(C)=N/NC(=O)c2ccccn2)cc1 | . | . | . | . | .
CC(C)[C@H](NC(=O)N1CC(=O)Nc2ccccc21)C(=O)N[C@@H](Cc1ccccc1)C(=O)O | . | 7.0 | . | . | .
COc1cc(NC(=O)c2csc3c2CCCC3)ncn1 | 12.1 | . | . | . | .
Cc1ccc(CN2CCCCC(NC(=O)c3ccccc3)C2=O)cc1 (configuration not stated) | . | / | . | . | .
c1ccc(-c2noc(CC3CCCCC3)n2)nc1 | 12 | . | . | . | 3.9
O=C(Nc1nc2ncccn2c1-c1ccc(F)cc1)C1CC1 | . | / | . | . | .
C[C@@H]1ON(C)[C@H]2C[C@H]3c4[nH]c5c(-c6ccccc6F)cccc5c4CCN3C[C@@H]12 | . | / | . | . | .
Cc1nc(-c2ccc(NC(=O)C3CCCCC3)cc2)cs1 | . | . | . | . | .
SMILES | hgDAF-12 ag | DAX1 inh-1 | ssDAF-12 act | hcDAF12 agonist | DAX1 inh-2
Nc1ccccc1-c1nnc(-c2ccccc2N)n1N | . | . | 2.0 | 6.0 | .
Cc1ccc(NC(=O)c2ncc(Cl)c(Cl)c2Cl)cc1C | . | . | . | 5.9 | .
CN1CCN(C(=S)NCCc2ccccc2)CC1 | 13 | . | . | . | .
CN(Cc1nccn1C)C(=O)c1ccc2nc(Cc3ccccc3F)oc2c1 | 13 | . | . | . | .
COC(=O)c1cc(-c2cccs2)c(=O)n2c1CCC2 | . | / | . | . | .
COc1ccccc1N(CC(N)=O)S(=O)(=O)c1ccc(C)cc1 | . | . | 1.1 | . | .
